58 compounds from PubChem BioAssay AID652053 (Broad Institute, 2013) can be followed below.

Structures are written as SMILES. Screen size: about 1,300 compounds; about 930 (72%) were called active.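 The calls were made as follows: active = fitted curve reaches 40% activation signal increase at or below the top valid tested concentration in every replicate test; inconclusive = replicate tests disagree in their calls; inactive = all replicate tests inactive, including effects opposite the expected signal rise.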 So high a share suggests a set chosen from earlier hits. These entries were drawn from the full list. Entries that show only a call come without a potency. Potency and affinity values are given separately.

The nature of the assay: suppression of miR-122 activity, Renilla luciferase sensor – cell-based, Huh7 psiCHECK-miR122, cherry-pick, dose response (AID 652053). Particulars: Huh7 psiCHECK-miR122 Renilla luciferase reporter, 48 h; series mostly up to 35 µM. For orientation: In a reporter assay the amount or activity of a reporter protein is the signal.
As to `COC(=O)C(CC(C)C)Oc1ccc2c(C)cc(=O)oc2c1` (stereo not drawn), the compound was called inactive.

Regarding `CC(Oc1ccc(Cl)cc1)c1ccnn1S(=O)(=O)c1ccc(Cl)cc1` (stereo not drawn), the outcome was inactive.

Regarding `COC(=O)c1ccccc1NC(=O)Cn1c(-c2nonc2N)nc2ccccc21`, the call was inactive.

On to `C[C@H]1CN([C@@H](C)CO)C(=O)Cc2cc(NC(=O)Nc3cccc4ccccc34)ccc2O[C@H]1CN(C)C(=O)Nc1cccc2ccccc12`, for which the compound was classed as inactive.

For `C[C@H](CO)N1C[C@H](C)[C@@H](CN(C)C(=O)Nc2cccc3ccccc23)Oc2ccc(NC(=O)Nc3cccc4ccccc34)cc2CC1=O`, the compound was called inactive.

As for `C[C@@H]1CN([C@@H](C)CO)C(=O)Cc2cc(NC(=O)Nc3cccc4ccccc34)ccc2O[C@H]1CN(C)C(=O)Nc1cccc2ccccc12`, the compound was called inactive.

Turning to `C[C@H]1CN([C@@H](C)CO)C(=O)Cc2cc(NC(=O)Nc3cccc4ccccc34)ccc2O[C@@H]1CN(C)C(=O)Nc1cccc2ccccc12`, the compound was classed as inactive.

In the case of `COc1ccc(NC(=O)Nc2cccc3c2O[C@H](CN(C)Cc2ccc4c(c2)OCO4)[C@@H](C)CN([C@@H](C)CO)C3=O)cc1`, the compound was classed as inactive.

For `FC(F)(F)c1nnc2c(Sc3ccccc3)nc3ccc(Cl)cc3n12`, the call was inactive.

For `CCC1=NN(C(=O)c2ccccc2O)C(O)(c2ccccc2)C1` (stereo not drawn), the compound was classed as inactive.

Turning to `CCC(=O)N1[C@H](CN(CC)C(=O)c2cccc(F)c2)[C@H](c2ccccc2)[C@@H]1CO`, the compound was called inactive.

Take `COc1ccc(CNC(=O)C(c2ccc(C)o2)N(Cc2cccs2)C(=O)Cc2cccs2)cc1` (stereo not drawn): the compound was classed as inactive.

Regarding `CC(C)Cc1nc2sc3c(=O)[nH]cnc3c2c2c1CCC2`, the outcome was inactive.

Regarding `Cc1ccc(S(=O)(=O)Nc2ccc(C(=O)NCc3ccccn3)cc2)cc1`, the compound was classed as inactive.

`O=c1[nH]c(=O)c2[nH]c(=O)n(-c3ccccc3)c2[nH]1`: the outcome was inactive.

Turning to `CCS(=O)(=O)N1Cc2ccccc2CC1C(=O)NCC12CC3CC(CC(C3)C1)C2` (stereo not drawn), the compound was classed as inactive.

Take `O=C(c1ccc(F)cc1)N1[C@H](CO)[C@@H]2c3ccccc3NC[C@@H]21`: the outcome was inactive.

`CCn1nc(C(=O)Nc2ccc(S(=O)(=O)Nc3nccs3)cc2)c2ccccc2c1=O`: the call was inactive.

`CCCNC(=O)N1[C@H](CO)[C@@H]2c3ccccc3N(C(=O)c3ccc(F)cc3)C[C@@H]21`: the result was inactive.

Take `CC(C)NC(=O)N1[C@H](CO)[C@@H]2c3ccccc3N(C(=O)c3ccc(F)cc3)C[C@@H]21`: the result was inactive.

On to `CCN(C[C@@H]1[C@@H](c2ccccc2)[C@@H](CO)N1C(=O)COC)S(C)(=O)=O`, for which the outcome was inactive.

With `O=C(Nc1ccccc1)c1cc([N+](=O)[O-])ccc1NC1CCCCC1`, the compound was called inactive.

`O=C(Nc1ccccc1Br)C1CCN(S(=O)(=O)c2cccs2)CC1`: the compound was classed as inactive.

Take `Cc1cc(C)cc(NC(=O)C2CCN(c3nccs3)CC2)c1`: the outcome was inactive.

`CN1C(=O)c2cc(NC(=O)NC3CCCC3)ccc2OC[C@H]2O[C@@H](CC(=O)O)CC[C@H]21`: the compound was called inactive.

Take `CN1C(=O)c2cc(NC(=O)Cc3cccs3)ccc2OC[C@@H]2O[C@@H](CC(=O)NCC3CCCCC3)CC[C@@H]21`: the compound was called inactive.

Regarding `Cc1ccc(CC(=O)N(Cc2ccccc2)c2ccccn2)cc1`, the compound was classed as inactive.

With `Cc1ccc(-c2nc(CSCC(=O)NCCN3CCN(Cc4ccccc4)CC3)c(C)o2)cc1`, the compound was classed as inactive.

In the case of `CCCc1cc(=O)oc2cc(OCc3nn[nH]n3)ccc12`, the call was inactive.

For `COc1ccccc1CNC(=O)C[C@@H]1CC[C@@H]2[C@H](COc3ccc(NS(=O)(=O)c4ccc(C)cc4)cc3C(=O)N2C)O1`, the compound was called inactive.

Turning to `COc1ccccc1CNC(=O)C[C@@H]1CC[C@H]2[C@@H](COc3ccc(NS(=O)(=O)c4ccc(C)cc4)cc3C(=O)N2C)O1`, the call was inactive.

Consider `COc1ccccc1CNC(=O)C[C@H]1CC[C@@H]2[C@@H](COc3ccc(NC(C)=O)cc3C(=O)N2C)O1`, for which the compound was classed as inactive.

On to `COc1ccccc1CNC(=O)C[C@@H]1CC[C@@H]2[C@H](COc3ccc(NC(C)=O)cc3C(=O)N2C)O1`, for which the compound was classed as inactive.

Take `COc1ccccc1CNC(=O)C[C@H]1CC[C@@H]2[C@H](COc3ccc(NS(=O)(=O)c4ccc(C)cc4)cc3C(=O)N2C)O1`: the call was inactive.

Turning to `CCOCc1nnc(NS(C)(=O)=O)s1`, the call was inactive.

On to `CS(=O)(=O)N1N=C(c2ccc(Cl)cc2)CC1c1cccs1` (stereo not drawn), for which the outcome was inactive.

Regarding `c1ccc2c(c1)ccc1nnnn12`, the result was inactive.

For the compound `Cc1cccc(-c2nnc(-c3cccc4ccccc34)o2)c1`, the outcome was inactive.

With `OC(COC(c1ccc(Cl)cc1)c1ccc(Cl)cc1)CN1CCCC1` (stereo not drawn), the compound was classed as inactive.

With `COc1ccccc1CNC(=O)C[C@H]1CC[C@@H]2[C@@H](COc3ccc(NC(=O)Nc4ccc(F)c(F)c4)cc3C(=O)N2C)O1`, the compound was classed as inactive.

In the case of `CC1CCCC(NC(=O)COC(=O)c2ccccc2NC(=O)c2ccco2)C1C` (stereo not drawn), the outcome was inactive.

With `Nc1nonc1C(=O)N1CCCC1`, the result was inactive.

Turning to `COc1ccccc1N1CCN(C2CC(=O)N(c3cccc(Cl)c3)C2=O)CC1` (stereo not drawn), the compound was classed as inactive.

As to `COc1ccccc1N1CCN(C(=O)c2ccc(Cn3c(=O)[nH]c4ccsc4c3=O)cc2)CC1`, the compound was classed as inactive.

With `CCOc1ccccc1N1CCN(C(=O)c2ccc3[nH]c(C)c(C)c3c2)CC1`, the compound was classed as inactive.

Consider `O=C(CN(C1CCCCC1)S(=O)(=O)c1ccc(Cl)cc1)NCc1cccnc1`, for which the result was inactive.

As to `COC(=O)c1ccc(/C=N/OCC(=O)NC2CCCCCCC2)cc1`, the compound was called inactive.

As for `Cc1ccc(C)c(NC(=O)CSc2nnc(CCNC(=O)OC(C)(C)C)o2)c1`, the outcome was inactive.

`Cc1ccc2cc(-c3noc(C(C)(C)C)n3)c(=O)[nH]c2c1`: the compound was classed as inactive.

As for `CC(=O)c1cccc(NC(=O)NCc2cccs2)c1`, the call was inactive.

With `O=c1c[n+]([O-])c2ccccc2n1OCc1c(F)cccc1F`, the outcome was inactive.

`COc1ccc(OCCCC(=O)NCCc2ccccc2)cc1`: the outcome was inactive.

For the compound `COc1ccc(S(=O)(=O)N2N=C(C)Oc3ccccc3C2=O)cc1`, the outcome was inactive.

In the case of `COc1ccc(-c2nc(SCc3ccccc3)n(S(C)(=O)=O)n2)cc1`, the call was inactive.

`COc1ccc(NC(=O)CCN2C(=O)c3ccccc3C2=O)cc1`: the result was inactive.

`CC(=O)Nc1nonc1-n1nnc(C(=O)NCc2ccccc2)c1C`: the result was inactive.

For the compound `O=C(CN(Cc1cccs1)S(=O)(=O)c1ccc(S(=O)(=O)NC2CCCCC2)cc1)Nc1ccccc1`, the compound was called inactive.

In the case of `C=CCN=C1NN=C(c2ccc3c(c2)OCCO3)CS1`, the call was inactive.
